# Results: PubChem BioAssay (NCATS)
# Inconclusive results are not listed. Where a call stands in place of a potency, no number is given. Activity calls are given as the source filed them. The call rests on the fitted dose curve; in most records, active means well fitted inhibition curve with a large enough effect; inconclusive means small, poorly fitted or top-dose-only effect; inactive means no such curve, though single readings can be large or run the other way.
# Target: Retinaldehyde dehydrogenase 3 (Homo sapiens) (UniProt P47895)
# Test: qHTS for Inhibitors of the Aldehyde Dehydrogenase Family (ALDH1A3) Primary screen (AID 2061315)
# Conditions: ALDH inhibition qHTS; series mostly up to 56 µM
row,SMILES,Potency
1,COc1cc(OC)cc(C2=Nn3c(nnc3-c3ccccc3O)SC2)c1,inactive
2,CCOc1ccc(CCNC(=O)c2cc3ccccc3n2Cc2ccc(Cl)c(F)c2)cc1OCC,inactive
3,Cc1ccc(-c2nccc(=O)n2CC(=O)N(C)C(C)c2ccco2)cc1 (configuration not stated),inactive
4,COc1ccc(-c2nc(Nc3ccc(F)c(F)c3)c3ccccc3n2)cc1,inactive
5,O=C(OCC#CCSc1nnc(-c2cccc3ccccc23)o1)c1ccc(OC(F)(F)F)cc1,inactive
6,Cc1cc(C)nc(NC(=S)N2CCN(Cc3cccc4ccccc34)CC2)c1,inactive
7,O=C1CCc2cc(S(=O)(=O)NCc3ccccc3)ccc2N1,inactive
8,Oc1ccc(CNCc2ccc3c(c2)OCO3)c2cccnc12,inactive
9,Oc1cc(-c2ccncc2)cc2cccnc12,inactive
10,FC(F)(F)c1cc(-c2ccc(CNc3nc(C4CCCC4)nc4ccccc34)cc2)ccn1,inactive
11,O=S(=O)(c1ccc2c(c1)OCCCO2)N1CCN(S(=O)(=O)c2c(F)cccc2F)CC1,inactive
12,Cc1cnc(-c2ccccc2C(C)C)nc1NCc1ccc(-c2ccnc(C(F)(F)F)c2)cc1,inactive
13,Cc1ccc(NS(=O)(=O)c2ccc3c(c2)CCC(=O)N3)cc1F,inactive
14,Cc1nc(CNc2ncnc3ccc(-c4oc(-c5ccccc5)nc4C)cc23)cs1,inactive
15,C/C=C\C1=CCCC1Nc1ncnc2ccc(-c3c(C)noc3C)cc12 (configuration not stated),inactive
16,CCN(CC)C(=O)c1cc(S(=O)(=O)Cc2ccccc2)c(N2CCC(c3ccccc3)CC2)cc1N(CC)CCN(C)C,inactive
17,COc1ccccc1NC(=O)c1cc(-c2ccc(C)c(C)c2)nc2ccccc12,inactive
